Source: PubChem (National Center for Advancing Translational Sciences (NCATS))
This is a sample that favours compounds with a hit; in the whole collection about 11% have one here.
HEK293 tox: Cytotoxic Profiling in HEK 293 Cell Line of Diverse Libraries Using Quantitative High-Throughput Screening; HEK 293 viability, ATP luminescence (CellTiter-Glo), 48-72 h; Potency, µM (top dose mostly 115 µM), most hits filed as inhibitors; 94,000 compounds, 6.6% hits; AID 1345083, 2018; active = well fitted curve in the direction sought with a large enough effect; inconclusive = small, poorly fitted or top-dose-only effect, or another doubt; inactive = no such curve, though single readings can be large; an effect the other way counts as inactive or inconclusive; note: nearly all actives have a fitted effect of over 60% in size
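Read-out: CellTiter-Glo ATP luminescence. Cells: HEK 293, 250 cells/well. Exposure: 48 or 72 hr, 37 degree Celsius.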
NIH3T3 tox: Cytotoxic Profiling in NIH 3T3 Cell Line of Diverse Libraries Using Quantitative High-Throughput Screening | NIH 3T3 viability, CellTiter-Glo ATP luminescence, 48-72 h | Potency, µM (doses to about 96.7 µM), actives largely listed as inhibitors | 94,000 compounds, 4.3% hits; active = well fitted curve in the direction sought with a large enough effect; inconclusive = small, poorly fitted or top-dose-only effect, or another doubt; inactive = no such curve, though single readings can be large; an effect the other way counts as inactive or inconclusive; note: nearly all actives have a fitted effect of over 55% in size
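NIH 3T3 cells at 400 cells/well received 23 nL of compound by pintool and were incubated 48 or 72 h at 37 °C. Viability was read as ATP-coupled CellTiter-Glo luminescence.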
hNpr1 antagonist: Natriuretic polypeptide receptor (hNpr1) antagonism - Primary qHTS. Atrial natriuretic peptide receptor 1 (Homo sapiens), P16066. HEK293 hNpr1 GloSensor cGMP, ANP-stimulated luminescence. Potency, µM (doses to about 46.3 µM), most hits filed as inhibitors. 76,000 compounds, 1.6% hits; note: nearly all actives have a fitted effect of over 60% in size
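Compound pre-incubated 30 min at room temperature on GloSensor-loaded HEK293 cells stably carrying hNpr1 and the pGS-40F cGMP biosensor. Stimulation uses hNppA at 0.1 nM final; luminescence is taken at baseline and 20 min post-agonist.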
Luciferase inh: Firefly luciferase inhibition profiling of diverse chemical library using quantitative high-throughput screening; Luciferin 4-monooxygenase (Photinus pyralis), P08659; purified P. pyralis luciferase, luminescence, biochemical; Potency, µM (series often up to 115 µM), usual class: inhibitors; 76,000 compounds, 2.5% hits; AID 1347043, 2019; active = well fitted curve in the direction sought with a large enough effect; inconclusive = small, poorly fitted or top-dose-only effect, or another doubt; inactive = no such curve, though single readings can be large; an effect the other way counts as inactive or inconclusive; note: nearly all actives have a fitted effect of over 65% in size
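Biochemical qHTS: compound (6-point titration) added to 10uM D-luciferin plus 10uM ATP in Tris acetate pH 7.5 buffer with Mg, Tween-20 and BSA, then purified enzyme at 10nM; light output imaged.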
NPR1 antag cnf: Natriuretic polypeptide receptor (hNpr1) antagonism - Confirmation. shares compounds with hNpr1 antagonist. HEK293 hNpr1 cGMP GloSensor luminescence, ANP-stimulated. Potency, µM (doses to about 57.6 µM), actives largely listed as inhibitors. 1,400 compounds, 76% hits. AID 1347044, 2019; note: nearly all actives have a fitted effect of over 70% in size
Npr2 selectivity: Natriuretic polypeptide receptor (hNpr2) antagonism - Subtype selectivity assay; Potency, µM (top dose mostly 57.6 µM), hits mostly inhibitors; shares compounds with hNpr1 antagonist; 1,400 compounds, 67% hits; HEK293 hNpr2 GloSensor cGMP luminescence, CNP-stimulated; note: nearly all actives have a fitted effect of over 70% in size
Target sequence (P20594 whole entry, looked up): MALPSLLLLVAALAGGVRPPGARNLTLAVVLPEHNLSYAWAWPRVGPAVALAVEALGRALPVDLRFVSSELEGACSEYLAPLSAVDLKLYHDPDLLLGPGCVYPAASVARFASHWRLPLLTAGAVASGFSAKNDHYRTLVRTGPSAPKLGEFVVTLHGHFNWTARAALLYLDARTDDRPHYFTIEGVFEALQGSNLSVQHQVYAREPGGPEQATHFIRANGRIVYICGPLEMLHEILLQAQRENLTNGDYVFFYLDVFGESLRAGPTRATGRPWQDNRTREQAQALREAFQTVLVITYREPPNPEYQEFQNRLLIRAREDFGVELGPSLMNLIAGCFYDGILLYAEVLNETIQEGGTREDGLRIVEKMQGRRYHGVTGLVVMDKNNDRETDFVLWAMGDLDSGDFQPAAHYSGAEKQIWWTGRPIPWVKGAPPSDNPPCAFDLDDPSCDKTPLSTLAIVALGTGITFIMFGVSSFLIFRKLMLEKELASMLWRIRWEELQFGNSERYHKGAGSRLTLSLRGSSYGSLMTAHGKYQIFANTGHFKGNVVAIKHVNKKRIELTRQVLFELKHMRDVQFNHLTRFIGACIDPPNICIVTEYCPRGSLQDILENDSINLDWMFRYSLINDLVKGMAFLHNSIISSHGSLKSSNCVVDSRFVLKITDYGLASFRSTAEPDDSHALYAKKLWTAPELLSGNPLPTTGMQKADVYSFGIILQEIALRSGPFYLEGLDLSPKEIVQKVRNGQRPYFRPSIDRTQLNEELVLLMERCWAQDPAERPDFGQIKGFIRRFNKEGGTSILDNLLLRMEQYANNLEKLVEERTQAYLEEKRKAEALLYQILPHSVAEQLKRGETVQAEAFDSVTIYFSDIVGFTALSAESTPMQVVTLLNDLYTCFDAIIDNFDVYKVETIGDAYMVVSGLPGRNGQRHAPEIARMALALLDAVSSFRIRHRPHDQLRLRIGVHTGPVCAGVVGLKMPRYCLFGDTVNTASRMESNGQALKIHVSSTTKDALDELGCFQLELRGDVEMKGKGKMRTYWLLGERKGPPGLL
FLuc counter: Natriuretic polypeptide receptor (hNpr1) antagonism - Confirmation firefly luciferase (FLuc) inhibition counterscreen | shares compounds with hNpr1 antagonist | purified FLuc enzyme, luminescence, Km substrate | Potency, µM (highest dose often 57.6 µM), usual class: inhibitors | 1,400 compounds, 0.7% hits; active = well fitted curve in the direction sought with a large enough effect; inconclusive = small, poorly fitted or top-dose-only effect, or another doubt; inactive = no such curve, though single readings can be large; an effect the other way counts as inactive or inconclusive
GloSensor cGMP: Natriuretic polypeptide receptor (hNpr1) antagonism - Counterscreen GloSensor control cell line | 1,400 compounds, 69% hits | shares compounds with hNpr1 antagonist | Potency, µM (top dose mostly 57.6 µM), usual class: inhibitors | HEK293 GloSensor cGMP, SNP-stimulated, luminescence; note: nearly all actives have a fitted effect of over 70% in size
Large screens that a line does not name were inactive (follow-up assays come after a bar, where shown). Unless noted, calls come from the whole dose curve.

COc1ncccc1-c1nccn2c(C3CN(Cc4c[nH]c5ccccc45)C3)ncc12	HEK293 tox inconclusive, NIH3T3 tox inconclusive
Cc1cc(=O)n(CC(=O)Nc2ccc(Cl)cc2F)c(N(C)Cc2ccccc2)n1	HEK293 tox inconclusive, hNpr1 antagonist 13µM | NPR1 antag cnf 24µM | Npr2 selectivity inconclusive | FLuc counter inactive | GloSensor cGMP inconclusive
COc1ccc(CC(=O)N2CCC(Cc3nc(-c4ccc(OC)cc4)no3)CC2)cc1	HEK293 tox inconclusive, NIH3T3 tox inconclusive, hNpr1 antagonist 2.8µM | NPR1 antag cnf 3.1µM | Npr2 selectivity 3.4µM | FLuc counter inactive | GloSensor cGMP 3.4µM
Cc1ccc(CN2CCN(C(=O)CCC3CCN(C(=O)c4ccccc4)CC3)CC2)cc1	HEK293 tox inconclusive, hNpr1 antagonist inconclusive
Cc1nn2c(c1-c1ccccc1-c1ccccc1)N(Cc1ccc(OCC(=O)O)cc1)CCC2	HEK293 tox inconclusive, NIH3T3 tox inconclusive
COc1ccc(Nc2n[nH]c(C(O)c3cccc(C(F)(F)F)c3)n2)cn1 (stereo not given)	HEK293 tox inconclusive, NIH3T3 tox inconclusive
CCNC(=O)Cc1c[nH]c2ncc(-c3ccccc3C)cc12	HEK293 tox inconclusive, NIH3T3 tox inconclusive, hNpr1 antagonist 17.8µM | NPR1 antag cnf 31.4µM | Npr2 selectivity 31.4µM | FLuc counter inactive | GloSensor cGMP 28µM
CN(C)[S+](=O)([O-])c1ccc2c(c1)OCCN(Cc1ccc(C(F)(F)F)cc1)C2	HEK293 tox inconclusive, NIH3T3 tox 44.7µM, hNpr1 antagonist 17.8µM | NPR1 antag cnf 12.5µM | Npr2 selectivity 17.7µM | FLuc counter inactive | GloSensor cGMP 8.86µM
CN(Cc1nc(Cc2ccccc2Cl)no1)Cc1cccc2cnccc12	HEK293 tox inconclusive, NIH3T3 tox inconclusive, hNpr1 antagonist 14µM | NPR1 antag cnf 11µM | Npr2 selectivity 12µM | FLuc counter inactive | GloSensor cGMP 11µM
CN(Cc1ccc(N2CCCCC2)cc1)C(=O)c1ccc2c(c1)C(O)CCCCCN2C (stereo not given)	HEK293 tox 35µM, NIH3T3 tox inconclusive, hNpr1 antagonist 14µM | NPR1 antag cnf 24µM | Npr2 selectivity 22µM | FLuc counter inactive | GloSensor cGMP 27µM
O=C(Nc1cccc(F)c1)C1CCN(C(=O)c2ncn3c2COC(c2ccc(F)cc2)C3)CC1 (stereo not given)	HEK293 tox inconclusive, hNpr1 antagonist inconclusive | NPR1 antag cnf inconclusive | Npr2 selectivity inactive | FLuc counter inactive | GloSensor cGMP inconclusive
Cc1cc(=O)n(CC(=O)Nc2ccc(F)c(Cl)c2)c(N(C)Cc2ccccc2)n1	hNpr1 antagonist 11µM | NPR1 antag cnf 24µM | Npr2 selectivity inconclusive | FLuc counter inactive | GloSensor cGMP 22µM
CC(=O)NCC1CCCN(Cc2ccc(-c3ccccc3C#N)o2)C1 (stereo not given)	none | NPR1 antag cnf inconclusive | Npr2 selectivity inconclusive | FLuc counter inactive | GloSensor cGMP inactive
O=C(Nc1ccc(Cl)cc1)N1CCC(c2nn(-c3ccccn3)c(=O)[nH]2)CC1	none (no result: hNpr1 antagonist, Luciferase inh)
c1cncc(COc2cc3c(cn2)NCCN(Cc2ccc4[nH]ccc4c2)C3)c1	HEK293 tox inconclusive, NIH3T3 tox inconclusive, hNpr1 antagonist 8.9µM | NPR1 antag cnf 20µM | Npr2 selectivity 22µM | FLuc counter inactive | GloSensor cGMP 20µM
